PLAP act = PLAP enzyme activators, biochemical, luminescence, HTS; purified PLAP enzyme, luminescent substrate read-out; active compounds read high; activation fold at 20 µM; 96,000 compounds, 1.2% hits; AID 696, 2007; in the data active = activation fold above about 2
Target sequence (P05187 whole entry, looked up): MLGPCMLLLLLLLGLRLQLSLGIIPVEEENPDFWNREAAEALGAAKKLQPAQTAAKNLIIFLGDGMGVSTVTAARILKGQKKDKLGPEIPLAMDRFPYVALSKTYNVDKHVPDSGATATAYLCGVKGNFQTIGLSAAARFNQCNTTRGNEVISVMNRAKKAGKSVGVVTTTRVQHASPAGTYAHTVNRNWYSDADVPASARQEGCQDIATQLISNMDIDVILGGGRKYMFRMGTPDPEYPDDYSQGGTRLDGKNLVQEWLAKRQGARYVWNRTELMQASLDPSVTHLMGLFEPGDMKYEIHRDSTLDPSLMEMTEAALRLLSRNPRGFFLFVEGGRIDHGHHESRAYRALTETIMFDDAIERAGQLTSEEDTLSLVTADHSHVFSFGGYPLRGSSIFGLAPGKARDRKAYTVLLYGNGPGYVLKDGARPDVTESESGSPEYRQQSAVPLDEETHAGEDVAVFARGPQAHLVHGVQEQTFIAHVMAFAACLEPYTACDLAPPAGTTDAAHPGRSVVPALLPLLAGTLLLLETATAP
DAT uptake mod = changed hDAT dopamine uptake under cocaine IC80, either direction, primary screen, cocaine antagonist project, cell-based, LLC-PK1 hDAT, [14C]-dopamine uptake, MLSMR; Sodium-dependent dopamine transporter (Homo sapiens), Q01959; LLC-PK1 hDAT cells, [14C]-dopamine uptake with cocaine IC80; actives deviate in either direction; B-score at 10 µM; 110,000 compounds, 1.3% hits; AID 449768, 2010;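 active = Z score or B-score, a plate-position-corrected score, falls beyond the plate's 99.7% confidence bounds, in either direction; inactive = both scores lie inside the 99.7% bounds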;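 note: scored against the spread of the other compound wells on the same plate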
D1 allo mod = D1 CRE-luciferase signal change, two-sided – cell-based, HEK293 D1, dopamine EC30, D1 allosteric modulator project, primary screen; D(1A) dopamine receptor (Homo sapiens), P21728; dopamine EC30 potentiation; actives deviate in either direction; B-score at 10 µM; 58,000 compounds, 5.9% hits;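 active = luminescence count or its row- and column-corrected plate score outside the 99.7% band of the plate's sample wells, on either side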
PostGolgi ctrl = growth inhibition of yeast control strain, primary screen, counter-screen for post-Golgi transport modulator project; efflux-deficient yeast background strain, growth absorbance A615, 16 h; AID 738, 2007; inhibition, % at 10 µM; 98,000 compounds, 5% hits
PostGolgi yeast = phenotypic screen on post-Golgi transport, primary screen; 98,000 compounds, 0.9% hits; inhibition, % at 10 µM; AID 739, 2007; post-Golgi transport phenotypic cell assay;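 note: yeast cells grown in 1536-well plates; yeast grown about 18 h at 30C before absorbance read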
Cav32 inh = Cav3.2 calcium influx blockers – cell-based, Fluo-4 calcium fluorescence, FDSS, MLSMR library, primary screen; Voltage-dependent T-type calcium channel subunit alpha-1H (Homo sapiens), O95180; Cav3.2-expressing cells; active compounds read low; B-score at 10 µM; 100,000 compounds, 4% hits; AID 449739, 2010;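 active = single-dose well whose peak fluorescence ratio is a statistical outlier from its plate by either plate-standardised score or position-corrected B-score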
* hit, by the source's call; / = not tested or not shown. The list is not random: actives were taken first. Their share in the collection is about 12%. Cut-off read from the data, not from the text of the source, unless noted: active = inhibition above about 30%; inactive = the rest.

SMILES | PLAP act | DAT uptake mod | D1 allo mod | PostGolgi ctrl | PostGolgi yeast | Cav32 inh
CCOC(=O)C1=C(C)N=C2SC(C)C(=O)N2C1c1cccc(F)c1 (stereo not drawn) | 1.1 | -0.83 | -0.51 | 9 | -9 | -6.5*
O=C(N1CCCCCC1)n1c(Cc2ccccc2)nc2ccccc21 | / | 1 | / | / | / | -1.6
CCCCCC#CCC#CCC#CCC#CCCCC(=O)O | / | 0.03 | 0.22 | / | / | -0.51
Cc1cc2ccccc2n1CCNC(=O)c1ccc(S(=O)(=O)N2CCCCC2)cc1 | 1.5 | 2.5* | / | 15 | 5 | -0.085
Cc1ccc(C)c(/C(O)=C2\C(=O)C(=O)N(CCCN(C)C)C2c2cccnc2)c1 (stereo not drawn) | / | / | 0.57 | / | / | /
Fc1ccc(Oc2nccc(-c3ccc(Cl)cc3)n2)cc1 | 1.1 | -1 | / | 13 | 23 | 0.97
COc1ccc(-c2noc(CN3CCOCC3)n2)cc1OC | 0.9 | -1.1 | 0.25 | -2 | -2 | 0.18
O=C(c1c(F)c(F)c(F)c(F)c1F)N1CCc2ccccc21 | / | 0.13 | 0.079 | / | / | 0.5
COc1ccc(C(=O)/C=C/c2cn(CN3CCN(C)CC3)c3ccccc23)cc1 | 1.4 | / | / | 33* | 4 | /
CC1=Nn2c(nnc2-c2cccs2)SC1 | 1 | -3.4* | / | 5 | 6 | 0.86
CC1CC(C)CN(C(=O)CSc2nc(Cc3cccs3)nc3ccccc23)C1 (stereo not drawn) | 1.5 | 0.65 | / | 18 | 17 | -3.6
O=C(Nc1ccccc1N1CCOCC1)c1ccccc1NS(=O)(=O)c1ccc(F)cc1 | 1.2 | / | / | 34* | 2 | /
CCOc1cccc(C2c3c(oc4cc(C)c(C)cc4c3=O)C(=O)N2CCCN(C)C)c1 (stereo not drawn) | 1.6 | 1 | -0.075 | -8 | 5 | 0.84
Clc1ccc(Oc2nnnn2-c2ccccc2)cc1 | 1.1 | 0.37 | / | 11 | -3 | -2.4
O=C1Nc2cc(Cl)ccc2C1(N1CCNCC1)C(F)(F)F (stereo not drawn) | 1.1 | -0.9 | -0.37 | 2 | -5 | 0.41
Cc1oc(-c2ccccc2F)nc1CN1CCC(C(=O)NCc2ccco2)CC1 | 1.3 | 0.77 | -0.3 | -2 | 6 | -1.5
O=C(CSc1nnc(Cc2ccccc2)o1)N1CCCc2ccccc21 | 1.2 | 2.6* | -0.58 | 12 | -3 | -3.9*
CCN(CC(=O)NC)S(=O)(=O)c1ccc(Br)cc1 | 1.1 | -0.05 | 0.12 | 3 | -5 | 0.8
Cc1ccc(OC(=O)c2ccc(N3CCOCC3)c([N+](=O)[O-])c2)cc1 | 1 | 0.62 | / | 38* | -22 | -0.28
Cc1n[nH]c(C)c1S(=O)(=O)N(CC(=O)N1CCc2ccccc21)c1ccc(C(C)C)cc1 | 1.8 | 0.42 | 4.7 | 5 | 6 | 3*
O=C(CSc1nnc(Cc2ccccc2)n1-c1ccccc1)NNC(=O)Cc1ccccc1 | 2.5* | 0.88 | / | 9 | 11 | -2.2
c1cncc(-c2nc3c4ccccc4nc(N4CCC(N5CCCCC5)CC4)n3n2)c1 | / | / | 0.83 | / | / | /
COc1ccc(CNC(=O)c2c(C)oc3c2C(=O)c2ccccc2C3=O)cc1 | / | 0.052 | / | / | / | 1.6
COc1ccc(NC(=S)Nc2cc(-c3ccccc3)[nH]n2)cc1Cl | 1 | -1.4 | / | 30* | -8 | 1.8
C=C(C)c1cccc(C(C)(C)NC(=O)Nc2cc(C)ccc2OC)c1 | 0.9 | -0.23 | / | -4 | -8 | 0.23
SMILES | PLAP act | DAT uptake mod | D1 allo mod | PostGolgi ctrl | PostGolgi yeast | Cav32 inh
COc1ccc(CCN2CCC(Nc3nc4ccccc4n3Cc3ccc(F)cc3)CC2)cc1 | / | -0.5 | -1.9 | / | / | -5*
CC1(C)CC(=O)C=C(NCC(=O)O)C1 | 0.9 | -0.23 | -0.39 | -1 | -3 | 1.4
O=C1CC(Sc2nnc(-c3ccccc3O)o2)C(=O)N1c1ccccc1 (stereo not drawn) | 1 | / | 1.3 | 12 | 2 | /
CCOC(=O)c1cc(C(=O)c2cccs2)n2ccc(C(C)=O)cc12 | 0.7 | -0.47 | / | 82* | 1 | -0.15
Cc1onc(-c2c(Cl)cccc2Cl)c1C(=O)N/N=C(\N)COc1ccc(Cl)cc1 | 1.4 | -0.76 | / | 32* | 2 | -5*
O=C1CC(SC(=Nc2ccccc2)Nc2ccccc2)C(=O)N1c1cccc(Cl)c1 (stereo not drawn) | 0.9 | -1.1 | / | 33* | 5 | -0.026
Cc1cccn2c(=O)c(/C=N/O)c(N3CCCCC3)nc12 | 1.1 | -0.044 | -0.021 | 12 | -6 | -1.7
Cc1cccnc1NCc1ccc(O)c2ncccc12 | 2.6* | -0.4 | -0.067 | 9 | -7 | 0.83
C=CCNc1cc(C(F)(F)F)nc(-c2ccccn2)n1 | 0.9 | -0.98 | / | 5 | -2 | -0.033
Cc1ccc(/C=N/n2nnnc2N)cc1[N+](=O)[O-] | 0.9 | -8.9* | / | 2 | -8 | -1.5
Cc1cc2oc(=O)cc(CN3CCN(Cc4ccccc4)CC3)c2cc1Cl | 1.5 | 0.53 | -0.89 | 20 | 13 | -0.22
O=C(CN1CCC(O)CC1)N1c2ccccc2C=Cc2ccccc21 | 1.2 | 0.86 | 0.34 | 12 | 0 | -0.35
O=C1c2ccccc2C(Nc2cccc(C(F)(F)F)c2)N1Cc1ccco1 (stereo not drawn) | 1 | 0.56 | -0.22 | 32* | -1 | -5.2*
O=c1c(Cc2ccccc2O)c(O)nc2n1CCCS2 | 0.9 | -0.94 | -2.3* | 1 | 3 | -0.056
O=C(CSC1=NCCS1)Nc1ccc(S(=O)(=O)N2CCCCCC2)cc1 | 1.2 | 0.41 | 0.13 | 3 | -1 | -4.4*
Cc1oc(CC(C)C)cc1C(=O)Nc1cccc2ccccc12 | 0.9 | -6.9* | / | 15 | -3 | -2.1
CC(NC(=O)Nc1cccc([N+](=O)[O-])c1)(C(F)(F)F)C(F)(F)F | 0.9 | -3* | / | 12 | 2 | -4.9*
CCCCOC(=O)CSc1nc(N)c(C#N)c(-c2ccc(OCC)cc2)c1C#N | 0.8 | -0.79 | -0.76 | 2 | -10 | 0.1
CCc1nc(SCC(=O)N2CCC(C)CC2)c2c(=O)n(C)c(=O)n(C)c2n1 | / | 1.4 | 0.032 | 3 | -4 | 0.95
O=C(c1n[nH]c2ccccc12)N1CCN(S(=O)(=O)c2ccc3ccccc3c2)CC1 | 1.6 | 0.48 | -0.33 | 56* | 14 | -0.54
c1coc(-c2nnc3sc(Cc4cccs4)nn23)c1 | 0.9 | 1.7 | / | 2 | 21 | 0.087
O=C(O)c1ccc2c(c1)C(=O)N(c1cc(C(=O)O)ccc1Br)C2=O | 1 | -1.4 | -5.4 | 30* | -4 | 0.06
Cc1ccc(-c2nn(-c3cc(Cl)ccc3[N+](=O)[O-])c(=O)c3ccccc23)cc1C | 1.1 | -1.6 | / | 21 | 1 | -4.6*

Screening results deposited in PubChem by several laboratories.
